GPT2 inhibitor: inhibitors of human GPT2 alanine aminotransferase. Q8TD30. Recombinant GPT2, coupled pyruvate oxidase/HRP Amplex Red fluorescence. Potency, µM (highest dose often 57.7 µM), actives largely listed as inhibitors. actives 0.25% (n = 100,000); also: nearly all actives have a fitted effect of over 60% in size
Target sequence (Q8TD30 whole entry, looked up): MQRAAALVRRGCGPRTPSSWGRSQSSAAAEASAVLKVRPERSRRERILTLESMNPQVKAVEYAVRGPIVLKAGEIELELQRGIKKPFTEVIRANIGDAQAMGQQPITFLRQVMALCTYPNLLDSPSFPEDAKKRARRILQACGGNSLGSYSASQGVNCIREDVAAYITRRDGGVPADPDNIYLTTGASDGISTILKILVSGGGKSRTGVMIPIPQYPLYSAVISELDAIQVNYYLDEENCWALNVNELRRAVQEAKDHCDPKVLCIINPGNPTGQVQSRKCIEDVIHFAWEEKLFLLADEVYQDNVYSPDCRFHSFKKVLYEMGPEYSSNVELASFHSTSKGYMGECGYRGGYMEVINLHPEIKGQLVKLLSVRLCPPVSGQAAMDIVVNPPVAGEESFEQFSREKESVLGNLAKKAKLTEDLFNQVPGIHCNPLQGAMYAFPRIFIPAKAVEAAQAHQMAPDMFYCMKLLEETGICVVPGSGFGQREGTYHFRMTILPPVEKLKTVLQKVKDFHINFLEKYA
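GPT2 10ng/uL, a-KG 250uM, L-Ala 2mM, HEPES pH7.5 + 0.0001% Tween; 30 min RT. Then Amplex mix (PO/HRP/ThPP), 30 min RT dark, fluorescence. AOA 50uM used as positive control.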
HEK cytotox: kills HEK 293 cells; HEK 293 viability, ATP luminescence (CellTiter-Glo), 48-72 h; Potency, µM (highest dose often 115 µM), usual class: inhibitors; actives 6.6% (n = 94,000); also: nearly all actives have a fitted effect of over 60% in size
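Pintool-delivered compounds were incubated with HEK 293 cells (250 cells/well) at 37 degree Celsius for 48 or 72 hr. ATP-dependent luminescence (CellTiter-Glo) then reported remaining viable cells.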
NPR1 antag: antagonists of human natriuretic peptide receptor Npr1 | P16066 | actives 1.6% (n = 76,000) | Potency, µM (doses to about 46.3 µM), usual class: inhibitors | HEK293 hNpr1 GloSensor cGMP, ANP-stimulated luminescence; calls by dose curve; also: nearly all actives have a fitted effect of over 60% in size
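HEK293 cells stably expressing human Npr1 and cGMP GloSensor pGS-40F, loaded 2 h with 2% GloSensor reagent, given compound 30 min at room temperature. Luminescence read before and 20 min after 0.1 nM hNppA.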
NIH3T3 tox: kills NIH 3T3 cells; NIH 3T3 viability, CellTiter-Glo ATP luminescence, 48-72 h; actives 4.3% (n = 94,000); AID 1345082; Potency, µM (titrated, usually from 96.7 µM), hits mostly inhibitors; also: nearly all actives have a fitted effect of over 55% in size
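ATP-dependent luminescence (CellTiter-Glo) served as the viability signal for NIH 3T3 cells treated with compound for 48 or 72 hr at 37 °C.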
Luciferase inh: blocks purified firefly luciferase enzyme activity. Potency, µM (doses to about 115 µM), hits mostly inhibitors. actives 2.5% (n = 76,000). purified P. pyralis luciferase, luminescence, biochemical; also: nearly all actives have a fitted effect of over 65% in size
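Luminescence read by CCD imager after adding enzyme (10nM final) to wells holding compound, titrated in qHTS. Substrates 10uM each D-luciferin and ATP; buffer 50mM Tris acetate pH 7.5, 10mM Mg acetate, Tween-20, BSA.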
Each line names hits and unclear results; the compound was inactive in the other large screens. Most compounds without a hit are left out; they make up all but 10% or so of the library. Unless noted, calls follow the shape of the dose curve; as a rule, active = well fitted curve in the direction sought with a large enough effect; inconclusive = small, poorly fitted or top-dose-only effect, or another doubt; inactive = no such curve, though single readings can be large; an effect the other way counts as inactive or inconclusive.

COc1cccc(-c2ccc(CN3CCCC(NC(=O)c4ccc(F)cc4)C3)cc2)c1 (configuration not stated)	HEK cytotox 11µM, NIH3T3 tox 32µM (no result: NPR1 antag, Luciferase inh)
O=C(COc1ccc(F)cc1)N1CCOc2ccc(CN3CCc4ccccc4C3)cc2C1	HEK cytotox inconclusive, NPR1 antag inconclusive, NIH3T3 tox inconclusive
Cc1cc(C(=O)N2CCOC(CC(c3ccccc3)c3ccccc3)C2)no1 (configuration not stated)	HEK cytotox inconclusive
O=C(NCCc1ccc(F)cc1)C1CCN(Cc2ccccc2-c2ccccc2F)CC1	HEK cytotox 28.2µM, NIH3T3 tox 35.5µM (no result: GPT2 inhibitor, NPR1 antag, Luciferase inh)
O=C(NCCc1ccc(Cl)cc1)C1CCN(Cc2ccccc2-c2ccccc2F)CC1	HEK cytotox 31.6µM, NIH3T3 tox inconclusive (no result: GPT2 inhibitor, NPR1 antag, Luciferase inh)
O=C(NC1CCCCC1)C1CCCCN1Cc1ccc(-c2ccsc2)cc1 (configuration not stated)	HEK cytotox 40µM (no result: NPR1 antag, Luciferase inh)
CC1(NC(=O)C2CC2)CN(Cc2nc(-c3cccc(N4CCOCC4)c3)cs2)C1	HEK cytotox inconclusive, Luciferase inh 39.8µM
O=C(NCC1CCCCC1)c1nc2sccn2c1-c1cccnc1	NIH3T3 tox inconclusive (no result: NPR1 antag, Luciferase inh)
CCCN(C)c1nccnc1OC1CCN(C(=O)CC(C)C)C1 (configuration not stated)	HEK cytotox inconclusive, Luciferase inh 18µM
O=C(N[C@H]1CO[C@H]2[C@@H]1OC[C@@H]2Nc1nccc(-c2ccco2)n1)c1ccco1	HEK cytotox inconclusive
CC(C)C[C@@H]1N[C@H](C(=O)NCc2ccccn2)Cc2c[nH]c3cccc1c23	HEK cytotox 28µM, NIH3T3 tox inconclusive
O=C(c1ccco1)N1CC(Oc2ccccc2-c2nc(-c3ccccc3)no2)C1	HEK cytotox 25µM, NIH3T3 tox 32µM, Luciferase inh inconclusive
COC(=O)CN1C(=O)[C@@H]2C[C@@H](O)CN2C2(CN(C3CCOCC3)C2)C1=O	none
COc1ccc(CCC(=O)N2CCC(N3C(=O)C(O)C34CCCCC4)CC2)cc1 (configuration not stated)	none
Cc1cc(C)cc(C(=O)N2CCC(Cc3nc(-c4ccccc4)no3)CC2)c1	HEK cytotox inconclusive, NPR1 antag inconclusive, NIH3T3 tox inconclusive
O=C1N(CCCCOc2ccccc2)c2ccccc2NC12CCNCC2	GPT2 inhibitor inconclusive, HEK cytotox 20µM, NIH3T3 tox inconclusive
COC(=O)COCC(=O)N1Cc2[nH]cnc2C[C@H]1c1nc(-c2ccc(F)c(Cl)c2)no1	none
COc1cccc(-c2cccc(CN3CCCC3C(=O)NCc3ccc(F)cc3F)c2)c1 (configuration not stated)	HEK cytotox inconclusive, NIH3T3 tox inconclusive (no result: NPR1 antag, Luciferase inh)
COCCN1CCCCCC(O)c2cc(C(=O)NCCCN3CCCc4ccccc43)ccc21 (configuration not stated)	GPT2 inhibitor inconclusive, HEK cytotox 39.8µM, NIH3T3 tox inconclusive
Cc1ccc2nc(COCC(=O)N3CCn4nc(CO)cc4C3)[nH]c2c1	none
CC(=O)c1ccc(N2CCN(C(=O)c3nnn4c3COC(c3ccc(F)cc3)C4)CC2)cc1 (configuration not stated)	HEK cytotox inconclusive, NIH3T3 tox inconclusive
O=C(C1CCCC1)N1Cc2ccccc2CC2(CCCN(CC3CCNC3)C2)C1 (configuration not stated)	HEK cytotox inconclusive, NIH3T3 tox inconclusive (no result: NPR1 antag, Luciferase inh)
COc1ccc2[nH]c(C[C@@H]3C[C@@H](C(C)C)[C@H](CNC(=O)c4cnccn4)C=C3C)nc2n1	HEK cytotox 63µM, NIH3T3 tox 100µM
Cn1ncc2c(-c3ccc(Cl)cc3Cl)cc(C(=O)N3CCN(c4ncccn4)CC3)nc21	HEK cytotox 32µM, NIH3T3 tox 45µM (no result: NPR1 antag, Luciferase inh)
CCC(CC)C(=O)N1C[C@@H](CO)[C@H](c2nc(-c3ccncc3)no2)C1	none
COCCNC(=O)c1nc2cccnc2n(Cc2ccccc2OC)c1=O	NIH3T3 tox inconclusive (no result: NPR1 antag, Luciferase inh)

Screening data deposited in PubChem BioAssay by National Center for Advancing Translational Sciences (NCATS).
